BoNT F protease: inhibitors of Botulinum neurotoxin F light chain protease; inhibition, % at 10 µM; AID 588497; Multiplex microsphere protease cleavage assay, flow cytometry; hit rate 0.22% among 360,000; in the data active = inhibition above about 35%, passing the limit was not always enough; inconclusive = no clear call, values can overlap the other calls; note: plate controls were buffer without enzyme for full effect and enzyme alone for no effect
Anthrax LF prot: anthrax lethal factor protease inhibition; P15917; multiplex microsphere protease cleavage assay, LF; inhibition, % at 10 µM; hit rate 0.12% among 360,000; AID 588501; note: plate controls were buffer without enzyme for full effect and enzyme alone for no effect
BoNT-A LC inh2: inhibitors of Botulinum neurotoxin A light chain protease. AID 588499. inhibition, % at 10 µM. multiplex microsphere protease substrate cleavage, flow cytometry. hit rate 0.17% among 360,000; note: plate controls were buffer without enzyme for full effect and enzyme alone for no effect
MazF activator: MazEF (E. coli) toxin RNase activation. P0AE70. FAM/BHQ RNA-DNA oligo cleavage fluorescence, 5 h. activation, % at 20 µM. hit rate 0.32% among 350,000. AID 504720; in the data active = activation above about 50%
Target sequence (P0AE70 whole entry, looked up): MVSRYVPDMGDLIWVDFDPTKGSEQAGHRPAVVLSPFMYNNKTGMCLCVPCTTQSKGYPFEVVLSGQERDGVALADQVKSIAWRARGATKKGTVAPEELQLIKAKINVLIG
Bead autofluor: flagged as autofluorescent in microsphere protease counterscreen | fluorescence intensity (no concentration beside the values) | hit rate 3.1% among 360,000 | compound autofluorescence counterscreen, microsphere flow cytometry; active compounds read high; in the data active = fluorescence intensity above about 16000; inconclusive = no clear call, values can overlap the other calls
The depositor's hits bear a star; ? = inconclusive; nt = no result shown. Rows were chosen to be rich in hits. Some 3.7% of all compounds tested hit in one or more screens of this group. Cut-off read from the data, not from the text of the source, unless noted: active = inhibition above about 30%; inconclusive = no clear call, values can overlap the other calls; inactive = below that.

SMILES | BoNT F protease | Anthrax LF prot | BoNT-A LC inh2 | MazF activator | Bead autofluor
CCN(CC)c1cccc(OC(=O)c2cccnc2Cl)c1 | 0 | -1 | 1 | -11 | 5063
COc1ccc(NC(=O)c2ccc(CNc3c(N4CCCC4)c(=O)c3=O)cc2)cc1Cl | 2 | 3 | 0 | 14 | 3903
COc1ccc(OCCC(=O)OCC(=O)NCCc2ccccc2)cc1 | 1 | -1 | -2 | -1 | 4313
Cc1ccc(N2CCN(Cc3ccccc3)CC2=O)c(C)c1 | ? | 8 | 2 | 10 | 3941
O=C(CSc1nc2ccccc2c(=O)[nH]1)Nc1ccc(S(=O)(=O)N2CCCC2)cc1 | -3 | 1 | ? | 6 | 16902*
CCOc1ccc(-c2nn(-c3ccccc3)cc2/C=C2\SC(=S)N(C3CCS(=O)(=O)C3)C2=O)cc1 (centres undefined) | 43* | 29 | 36* | -116 | 2755
O=C(Nc1c(-c2ccccc2)nc2ccccn12)c1ccco1 | 0 | 1 | ? | 3 | 22214*
COc1cc(C2C3=C(CC(C)(C)CC3=O)Nc3c2c(=O)[nH]c(=O)n3Cc2ccccc2)ccc1O (centres undefined) | 2 | -1 | 0 | -10 | 2134
CC(C)CC(=O)Nc1nnc(SCC(=O)NCC2CCCO2)s1 (centres undefined) | -2 | 0 | -3 | 3 | 6050
CCCNC(=O)C1(C)CCN(C(=O)C2(c3ccc(Cl)cc3)CCCC2)C1 (centres undefined) | 2 | 1 | 0 | nt | 3512
CSCCC(N=Cc1c(O)n(-c2ccc(F)cc2)c(=O)[nH]c1=O)C(=O)OC(C)(C)C (centres undefined) | -2 | 3 | 1 | 4 | 4352
CN1C(=S)SC(C)(NO)C1(C)C (centres undefined) | -11 | -6 | -9 | -1 | 18153*
CCCCC(OC(=O)c1ccco1)C(=O)NCc1ccc(C)cc1 (centres undefined) | 1 | -6 | -1 | 8 | 2936
N#C/C(=C\c1ccco1)c1nc2ccccc2s1 | 0 | -1 | 1 | 54* | 3044
COc1ccccc1NC(=O)CSc1nnc(C2CCCCC2)n1N | 1 | 0 | 0 | 4 | 5025
COCCn1nnnc1CN(Cc1ccco1)Cc1cc2cc3c(cc2[nH]c1=O)OCO3 | -1 | 0 | 0 | -1 | 23147*
NS(=O)(=O)c1ccc(Nc2nc(-c3ccc(O)cc3)cs2)cc1 | -2 | -1 | -2 | 10 | 21481*
Cc1nn(-c2ccccc2)c(C)c1C(=O)Nc1nnc(-c2ccco2)o1 | 0 | 0 | 0 | 1 | 20671*
CCOc1ccc(S(=O)(=O)N2CCC(C(=O)Nc3cc(S(C)(=O)=O)ccc3Cl)CC2)cc1 | -14 | -1 | -6 | -3 | ?
CC1=C(C)[N+](=O)C2CCCCC2N1[O-] (centres undefined) | -7 | -5 | ? | -1 | 17133*
CCOC(=O)c1c(N)n(CCOC(=O)c2cccs2)c2nc3ccccc3nc12 | -10 | -1 | 2 | 0 | 8086
Cc1cccc(C(=O)Nc2cccc(C(=O)N/N=C/c3cccc(C)n3)c2)c1 | 16 | -7 | -2 | 12 | 3795
O=S(=O)(Nc1ccc2c(c1)oc1ccccc12)N1CCCC1 | -8 | 3 | -1 | 5 | 4295
N#C/C(C(=O)N1CCOCC1)=C1\Nc2ccccc2S1 | 1 | -1 | 0 | 8 | 20837*
CCOc1ccc(Cl)cc1CSc1n[nH]c(CC)n1 | -3 | -1 | -1 | -5 | 22875*
SMILES | BoNT F protease | Anthrax LF prot | BoNT-A LC inh2 | MazF activator | Bead autofluor
CC(C(=O)N1CCN(C(=O)c2ccco2)CC1)N1C(=O)NC2(CCCCC2C)C1=O (centres undefined) | 8 | -20 | -2 | -2 | 3447
O=C(CNS(=O)(=O)c1cccc(F)c1)OCC(=O)N1CCCC1=O | -6 | 1 | -1 | 3 | 4132
Cn1c(=O)oc2cc(S(=O)(=O)NC3CCCCCCC3)ccc21 | -2 | -3 | -1 | 3 | 16482*
Cc1ccc(S(=O)(=O)O)c(C)c1N1CCCC1=O | -6 | 2 | -3 | 4 | 20761*
COC(=O)c1scc(C)c1N/N=C(\C)c1ccc(F)cc1 | -11 | -10 | ? | -9 | 23635*
C=CCn1c(CCNC(=O)c2cccs2)nnc1SCC(=O)Nc1cccc(Cl)c1C | -3 | 1 | ? | 9 | 20193*
CC(C)N(C(=O)[C@H]1CC(CC(=O)NCCC2=CCCCC2)C(=O)N2CCc3c([nH]c4ccccc34)[C@]12C)C(C)C (some centres undefined) | -3 | -5 | -1 | 5 | 3807
COc1cc2c(cc1OC)CN(S(=O)(=O)c1ccccc1F)CC2 | 3 | 8 | 1 | 20 | 4056
O=C(Cc1ccc([N+](=O)[O-])cc1)NCc1ccncc1 | 1 | 1 | 0 | -1 | 4871
CCn1c(C)cc2c(c1=O)C(c1ccccc1)C(C(=O)OC)=C(N)O2 (centres undefined) | -1 | 0 | 0 | -3 | 23918*
CCN(CC)C(=O)C1=C(C)N(CCC2=CCCCC2)C(=O)C(CC(=O)NCc2cccs2)C1 (centres undefined) | -2 | 1 | 0 | 6 | 3401
CN1CCc2ccccc2C1C1CCNCC1 (centres undefined) | -9 | -1 | -5 | -13 | 24213*
Cc1cnc(C(=O)N2CCN(S(=O)(=O)c3ccc4ccccc4c3)CC2)cn1 | 1 | 0 | 0 | 6 | 20208*
Cc1nc2c(C(=O)NCc3ccccc3)c[nH]n2c(=O)c1Cl | 7 | -8 | 5 | 0 | 20750*
NC1=NC2(CCCCC2)N(c2ccc(F)cc2)C(N)=N1 | 11 | -2 | 0 | 7 | 3563
COc1ccc(CCn2c(C)cc3c(c2=O)C(c2ccncc2)C(C#N)=C(N)O3)cc1OC (centres undefined) | 1 | -3 | 0 | 2 | 3342
O=C(CCC(=O)OCC(F)(F)C(F)F)Nc1ccc(Cl)cc1 | 6 | -13 | ? | -2 | 17876*
Cc1cccc(CN2CCN(c3ccccn3)CC2)c1 | -3 | -1 | ? | -2 | 23318*
COc1ccc(C)cc1S(=O)(=O)N1c2ccccc2CC1C (centres undefined) | -7 | 0 | -6 | -2 | 17618*
CS(=O)(=O)Nc1cccc(C2=NN(S(=O)(=O)c3ccccc3)C(c3ccco3)C2)c1 (centres undefined) | -7 | -1 | -1 | -2 | 2700
CCOC(=O)c1[nH]c(C)c(C(=O)Nc2cccc(Cl)c2C)c1C | 3 | -4 | 3 | 0 | 19613*
COc1ccc(NC(=O)c2ccc(COc3ccccc3Br)o2)c(OC)c1 | -20 | -11 | -1 | -7 | 4521
O=C(COc1ccc2ccc(=O)oc2c1)NCCCN1CCCC1=O | 0 | 2 | 3 | 6 | 5012
CSc1ccccc1C(=O)OCC(=O)Nc1c(C)n(C)n(-c2ccccc2)c1=O | 5 | -4 | 0 | 12 | 3943
Cc1cc(Cl)ccc1N(CC(=O)NCc1ccccc1)S(C)(=O)=O | ? | -5 | 0 | 8 | 4246
SMILES | BoNT F protease | Anthrax LF prot | BoNT-A LC inh2 | MazF activator | Bead autofluor
CC(=O)Nc1sc2c(c1CN1CCN(c3ccccn3)CC1)CCCC2 | 2 | -2 | 2 | 2 | 22350*
Cc1cc(C)cc(NC(=O)C(OC(=O)c2cc[n+]([O-])cc2)c2ccccc2)c1 (centres undefined) | -8 | -2 | 1 | 1 | 5416
CCOC(=O)C(=O)Nc1ncc(Cl)s1 | 2 | -4 | 0 | -5 | 4686
COc1c(C)cc(Br)cc1C(=O)O | -2 | -5 | 0 | -16 | 22363*
Cc1ccc(-n2cc(CN3CCN(C(=O)c4ncn[nH]4)CC3)c(-c3ccc(F)cc3)n2)cc1 | -7 | -6 | 0 | 6 | 4964
O=C(CCC(=O)c1ccccc1)NC1CCCN(Cc2ccccc2F)C1 (centres undefined) | -25 | 4 | 1 | -18 | 4523
CN(C)C(=C(C#N)C#N)N1CCN(c2ccc(Cl)c(Cl)c2)CC1 | -1 | -5 | 1 | -1 | 20347*
COc1ccc2ccccc2c1CN1CCN(C)CC1 | 7 | -17 | ? | 7 | 19346*
C=CCn1c(N)c(C(=O)NCc2ccco2)sc1=S | -3 | -6 | -2 | 9 | 21000*
N#Cc1cc2ccccc2nc1SCC(=O)Nc1ccccc1N1CCOCC1 | -3 | 0 | -1 | 51* | 11422
